The source of these data is ChEMBL document CHEMBL3988442, “University of Dundee, Small-Polar-MMV Screening Library” (2021).

For experiment [1], the target named is T1, Aspartate--tRNA(Asp/Asn) ligase (Mycobacterium tuberculosis (strain ATCC 25618 / H37Rv)) (UniProt P9WFW3). Note: in the data most compounds retested in dose-response had high values.
T1 sequence (whole entry): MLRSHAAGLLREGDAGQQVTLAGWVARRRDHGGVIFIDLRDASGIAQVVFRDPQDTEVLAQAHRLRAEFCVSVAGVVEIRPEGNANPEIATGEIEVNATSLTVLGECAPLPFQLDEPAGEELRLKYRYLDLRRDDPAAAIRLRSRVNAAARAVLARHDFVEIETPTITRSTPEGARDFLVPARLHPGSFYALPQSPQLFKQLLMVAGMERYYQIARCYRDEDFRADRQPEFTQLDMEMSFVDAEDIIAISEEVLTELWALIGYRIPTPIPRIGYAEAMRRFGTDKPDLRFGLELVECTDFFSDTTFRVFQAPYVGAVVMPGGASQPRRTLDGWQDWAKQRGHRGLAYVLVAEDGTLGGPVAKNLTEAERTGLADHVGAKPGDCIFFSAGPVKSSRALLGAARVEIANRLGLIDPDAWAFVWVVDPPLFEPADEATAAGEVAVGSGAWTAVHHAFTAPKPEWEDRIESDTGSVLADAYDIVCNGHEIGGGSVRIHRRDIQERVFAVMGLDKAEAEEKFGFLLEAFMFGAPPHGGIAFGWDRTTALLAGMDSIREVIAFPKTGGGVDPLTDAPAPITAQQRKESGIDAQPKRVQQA
In words: Assay for Asp RNA synthetase-1 from Mycobacterium tuberculosis. More on the design: scale not given: direction of the effect not stated beside the values. Format: functional. Particulars: 30 µM.

Experiment [2] addresses Shiga toxin 2 (Escherichia coli O157:H7) (UniProt P09385+P09386). In words: E. coli 0.157:H7 Shiga Toxin SOP - stx2 screening assay. Format: functional. More on the design: scale not given: direction of the effect not stated beside the values. The settings on record: 30 µM.

As to `COCCC(=O)N1CCC2(COCc3c(C)nc(NCC4CC4)nc32)C1` (centres undefined), the figures for the Percent Effect in experiment [1] and in experiment [2] were 1.96% and 0.582%, respectively.
In the case of `O=C(CN1CCCS1(=O)=O)NCCOc1ccc2c(c1)CCC2`, the Percent Effect in experiment [1] was -5.23%; in experiment [2] it was 9.97%.
In the same order, the values of `CCS(=O)(=O)N1CCC(c2cc3n(n2)[C@@H](C(F)(F)F)C[C@@H](C)N3)CC1` are 5.23% and 13%.
As to `O=C(NCc1cc[nH]n1)NCC(c1ccco1)N1CCCC1` (centres undefined), the Percent Effect in experiment [1] was 0.607%; in experiment [2] it was 4.49%.
Consider `O=C(Cc1cccs1)NC1CCN(c2cccc(F)c2)CC1`, for which the Percent Effect in experiment [1] is 2.33%; in experiment [2], -14.1%.
`Cc1cc(C)n(Cc2ccc(C(=O)NCCN3CCOCC3)cc2)n1`: the Percent Effect was -4.18% in experiment [1] and 6.83% in experiment [2].
In the same order, the values of `Cc1ccoc1C(=O)N1CCO[C@H]2[C@H](OCC3CCOCC3)CC[C@@H]21` are -4.72% and -15.8%.
Turning to `COCCCn1ccnc1-c1cnc(OC)nc1`, the Percent Effect is 2% in experiment [1] and -0.356% in experiment [2].
Consider `Cc1occc1C(=O)N1CCC2(CCCN(CC3CCC3)C2=O)C1` (centres undefined), for which the Percent Effect in experiment [1] was -2.62%; in experiment [2], -2.14%.
For the compound `O=C(CCn1ccc2cc(Br)ccc21)NCc1ccc(C(=O)O)cc1`, the results for the Percent Effect in experiment [1] and in experiment [2] were 8.3% and 30.7%, respectively.
Regarding `CCN1CC2(CCC1=O)CCN(C(=O)c1ccc(Cl)cc1O)CC2`, the Percent Effect is -1.67% in experiment [1] and -16.7% in experiment [2].
Consider `Cc1nc(NCc2ccc(C)o2)cc(C(=O)N2CCOCC2)n1`, for which the values for the Percent Effect in experiment [1] and in experiment [2] were 12.5% and -16.9%, respectively.
As for `Cn1ncc2c(=O)[nH]c(CN(Cc3cccc(F)c3)C3CC3)nc21`, the figures for the Percent Effect in experiment [1] and in experiment [2] were -6.19% and 3.9%, respectively.
Take `COc1ccc(CN2CCCC(Nc3cccc(F)c3)C2)cc1O` (centres undefined): the Percent Effect in experiment [1] came to 5.06%; in experiment [2], 5.84%.
Consider `CNc1ccc(CC2CCCN(C(=O)c3cncnc3C)C2)nn1` (centres undefined), for which the Percent Effect in experiment [1] came out at 0.485%; in experiment [2], 29.8%.
For `c1csc(CN2CCOCC3(CCN(C4CCOCC4)C3)C2)n1` (centres undefined), in that order: 9.2% and -7.95%.
As for `Cc1ccc(-c2nc(CN3CCc4c(ncn4C)C3)cs2)o1`, the Percent Effect in experiment [1] is -4.21%; in experiment [2] it was 0.313%.
